Experimental findings from PMC5700166 are described below.

Common to all, as to experiment: protein-binding microarray (PBM); PBM: ~300 nM protein, 6 mM HEPES pH 7.8, 80 mM KCl, 0.5 mM EDTA, 0.5 mM EGTA, 6% glycerol, 35 ng/ul poly-dIdC, 1% milk, 1 h, room temperature; Ap Aiptasia and Nv Nematostella (sea anemones) / Co Capsaspora / Aq Amphimedon (sponge) / Dm Drosophila / Hu human; RHD is the Rel homology domain; high values mean tight binding
What all share (details): dsDNA, one strand shown

Assay [1] has as its target T1, GST-Ap-NF-kB RHD (Exaiptasia pallida (Aiptasia), UniProt A0A913YAJ5 2-422).
T1 sequence: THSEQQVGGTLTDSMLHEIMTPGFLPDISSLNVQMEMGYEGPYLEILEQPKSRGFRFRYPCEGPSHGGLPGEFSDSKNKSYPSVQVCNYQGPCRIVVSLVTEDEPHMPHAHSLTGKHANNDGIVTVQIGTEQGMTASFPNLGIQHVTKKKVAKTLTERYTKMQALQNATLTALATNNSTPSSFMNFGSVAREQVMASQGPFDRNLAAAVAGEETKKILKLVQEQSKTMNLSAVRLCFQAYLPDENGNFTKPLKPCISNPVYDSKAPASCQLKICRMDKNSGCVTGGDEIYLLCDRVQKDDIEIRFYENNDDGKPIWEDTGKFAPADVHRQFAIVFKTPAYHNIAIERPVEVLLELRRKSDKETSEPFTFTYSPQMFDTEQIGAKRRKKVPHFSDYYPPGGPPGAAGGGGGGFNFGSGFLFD

In assay [2] the target is T2, GST-Nv-NF-kB (Cys allele) (Nematostella vectensis, UniProt E5G601 2-411).
T2 sequence: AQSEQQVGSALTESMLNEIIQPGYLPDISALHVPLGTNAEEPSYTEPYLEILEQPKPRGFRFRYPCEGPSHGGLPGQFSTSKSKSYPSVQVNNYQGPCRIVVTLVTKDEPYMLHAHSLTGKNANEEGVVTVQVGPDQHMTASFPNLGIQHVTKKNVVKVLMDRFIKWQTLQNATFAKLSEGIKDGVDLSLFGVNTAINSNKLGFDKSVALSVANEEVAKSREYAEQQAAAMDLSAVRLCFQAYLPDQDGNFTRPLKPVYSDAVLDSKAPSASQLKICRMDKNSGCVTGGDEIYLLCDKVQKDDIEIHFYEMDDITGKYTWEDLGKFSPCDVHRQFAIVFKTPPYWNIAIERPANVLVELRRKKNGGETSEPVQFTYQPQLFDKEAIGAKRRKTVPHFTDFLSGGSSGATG

Assay [3] deals with T3, GST-Co-NF-kB (Capsaspora owczarzaki, UniProt F1ARL5 200-546).
T3 sequence: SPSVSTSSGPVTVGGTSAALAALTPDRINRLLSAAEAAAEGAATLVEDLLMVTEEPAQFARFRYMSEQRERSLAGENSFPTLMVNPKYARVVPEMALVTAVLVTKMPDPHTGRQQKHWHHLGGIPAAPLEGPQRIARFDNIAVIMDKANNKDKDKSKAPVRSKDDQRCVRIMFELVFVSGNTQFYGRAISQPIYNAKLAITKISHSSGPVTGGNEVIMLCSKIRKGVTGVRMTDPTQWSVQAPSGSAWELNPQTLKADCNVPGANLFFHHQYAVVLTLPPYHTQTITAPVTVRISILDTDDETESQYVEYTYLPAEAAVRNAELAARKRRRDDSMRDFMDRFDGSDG

The target in assay [4] is T4, GST-Dm-Relish (Drosophila melanogaster, UniProt Q94527 99-473).
T4 sequence: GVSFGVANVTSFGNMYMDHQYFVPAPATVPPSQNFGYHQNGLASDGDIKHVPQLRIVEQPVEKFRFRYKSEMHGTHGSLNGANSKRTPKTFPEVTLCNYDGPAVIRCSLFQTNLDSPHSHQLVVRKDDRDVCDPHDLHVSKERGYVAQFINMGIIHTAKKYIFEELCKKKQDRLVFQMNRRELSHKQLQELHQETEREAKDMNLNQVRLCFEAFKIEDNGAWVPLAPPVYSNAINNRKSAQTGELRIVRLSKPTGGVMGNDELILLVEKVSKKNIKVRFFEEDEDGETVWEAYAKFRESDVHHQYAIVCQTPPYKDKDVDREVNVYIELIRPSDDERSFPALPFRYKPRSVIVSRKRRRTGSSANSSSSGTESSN

Assay [5] addresses T5, GST-Aq-NF-kB (Amphimedon queenslandica, UniProt A9Y5G7 2-389).
T5 sequence: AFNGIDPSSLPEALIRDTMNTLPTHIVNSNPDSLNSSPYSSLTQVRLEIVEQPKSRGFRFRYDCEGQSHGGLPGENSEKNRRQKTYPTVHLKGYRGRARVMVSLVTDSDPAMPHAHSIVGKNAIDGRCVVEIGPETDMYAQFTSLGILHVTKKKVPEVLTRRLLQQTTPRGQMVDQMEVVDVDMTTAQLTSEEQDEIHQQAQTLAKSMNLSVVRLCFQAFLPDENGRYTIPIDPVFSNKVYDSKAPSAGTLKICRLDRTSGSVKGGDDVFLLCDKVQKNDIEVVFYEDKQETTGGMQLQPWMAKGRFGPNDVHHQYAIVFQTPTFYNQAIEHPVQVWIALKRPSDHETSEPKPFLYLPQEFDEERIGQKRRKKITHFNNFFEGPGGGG

For assay [6], the target named is GST-Hu-p50 (Homo sapiens, UniProt P19838 7-356).
Sequence of GST-Hu-p50 (P19838 7-356): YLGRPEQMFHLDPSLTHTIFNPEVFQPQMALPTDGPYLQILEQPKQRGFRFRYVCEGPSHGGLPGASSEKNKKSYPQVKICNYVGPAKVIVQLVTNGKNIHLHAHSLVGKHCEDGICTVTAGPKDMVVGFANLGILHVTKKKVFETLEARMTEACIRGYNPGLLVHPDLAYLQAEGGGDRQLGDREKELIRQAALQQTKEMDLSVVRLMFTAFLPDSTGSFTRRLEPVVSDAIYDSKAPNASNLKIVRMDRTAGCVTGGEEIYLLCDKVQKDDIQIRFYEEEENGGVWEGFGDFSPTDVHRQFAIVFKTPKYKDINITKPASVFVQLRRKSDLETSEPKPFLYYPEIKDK

On to “CCGATTAACATCAAAAAATCCCTTGATGTTAATCGGGTCTTGATTCGCTTGACGCTGCTG”, for which the binding signal was found to be 6.16 z-score in assay [1]; 7.58 z-score in assay [2]; 1.77 z-score in assay [3]; 8.1 z-score in assay [4]; 7.46 z-score in assay [5]; 5.47 z-score in assay [6].
For “CCGATTAACATCAAGGGACTTCCTGATGTTAATCGGGTCTTGATTCGCTTGACGCTGCTG”, the binding signal in assay [1] was 6.06 z-score; in assay [2], 7.09 z-score; in assay [3], 1.07 z-score; in assay [4], 7.2 z-score; in assay [5], 6.58 z-score; in assay [6] it was 5.08 z-score.
“CCGATTAACATCATGTATGCCCCTGATGTTAATCGGGTCTTGATTCGCTTGACGCTGCTG”: the binding signal was 1.68 z-score in assay [1]; 1.71 z-score in assay [2]; 1.24 z-score in assay [3]; 1.12 z-score in assay [4]; 2.51 z-score in assay [5]; 1.27 z-score in assay [6].
Take “CCGATTAACATCAAAAGCCCCCATGATGTTAATCGGGTCTTGATTCGCTTGACGCTGCTG”: the binding signal was 5.8 z-score in assay [1]; 6.19 z-score in assay [2]; 2.08 z-score in assay [3]; 6.91 z-score in assay [4]; 6.49 z-score in assay [5]; 6.29 z-score in assay [6].
As to “CCGATTAACATCAGGGATACACCTGATGTTAATCGGGTCTTGATTCGCTTGACGCTGCTG”, the binding signal in assay [1] amounted to 2.29 z-score; in assay [2], 1.83 z-score; in assay [3], 1.56 z-score; in assay [4] it was 2.76 z-score; in assay [5], 3.45 z-score; in assay [6] it was 2.49 z-score.
Turning to “CCGATTAACATCAAAGAGCCCCCTGATGTTAATCGGGTCTTGATTCGCTTGACGCTGCTG”, the binding signal was found to be 4.73 z-score in assay [1]; 4.16 z-score in assay [2]; 1.68 z-score in assay [3]; 3.94 z-score in assay [4]; 5.01 z-score in assay [5]; 4.43 z-score in assay [6].
On to “CCGATTAACATCAAGGGGGATACTGATGTTAATCGGGTCTTGATTCGCTTGACGCTGCTG”, for which the binding signal in assay [1] worked out at 6.74 z-score; in assay [2], 4.59 z-score; in assay [3], 4.72 z-score; in assay [4], 3.41 z-score; in assay [5], 4.99 z-score; in assay [6], 5.48 z-score.
In the case of “CCGATTAACATCAAAAAGCCCCGTGATGTTAATCGGGTCTTGATTCGCTTGACGCTGCTG”, the binding signal in assay [1] is 6.52 z-score; in assay [2], 8.2 z-score; in assay [3], 1.43 z-score; in assay [4], 8.47 z-score; in assay [5], 7.21 z-score; in assay [6] it was 6.06 z-score.
“CCGATTAACATCAAACGTTCCCCTGATGTTAATCGGGTCTTGATTCGCTTGACGCTGCTG”: the binding signal amounted to 5.26 z-score in assay [1]; 5.7 z-score in assay [2]; 6.66 z-score in assay [3]; 3.29 z-score in assay [4]; 4.66 z-score in assay [5]; 4.03 z-score in assay [6].
Take “CCGATTAACATCAAAACACCCCTTGATGTTAATCGGGTCTTGATTCGCTTGACGCTGCTG”: the binding signal in assay [1] came out at 3.63 z-score; in assay [2], 2.54 z-score; in assay [3], 2 z-score; in assay [4] it was 4.19 z-score; in assay [5] it was 4.03 z-score; in assay [6] it was 4.32 z-score.
“CCGATTAACATCAGGGGGAGCACTGATGTTAATCGGGTCTTGATTCGCTTGACGCTGCTG”: the binding signal in assay [1] turned out to be 5.93 z-score; in assay [2] it was 3.91 z-score; in assay [3], 6.25 z-score; in assay [4], 7.14 z-score; in assay [5], 5.5 z-score; in assay [6], 4.89 z-score.
